Activity calls are given as the source filed them. No rule for the calls is given here.
Molecular target: Pantothenate synthetase (Mycobacterium tuberculosis (strain ATCC 25618 / H37Rv)) (UniProt P9WIL5)
Experiment: Coupled enzyme confirmation of inhibitors against recombinant Mtb PanC (AID 375);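 also: 0% = full reaction with vehicle and 100% = no enzyme background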
Conditions: coupled enzyme assay; at 10 µM, hits give high values

Chain of Pantothenate synthetase (Mycobacterium tuberculosis (strain ATCC 25618 / H37Rv)) (P9WIL5 whole entry, looked up): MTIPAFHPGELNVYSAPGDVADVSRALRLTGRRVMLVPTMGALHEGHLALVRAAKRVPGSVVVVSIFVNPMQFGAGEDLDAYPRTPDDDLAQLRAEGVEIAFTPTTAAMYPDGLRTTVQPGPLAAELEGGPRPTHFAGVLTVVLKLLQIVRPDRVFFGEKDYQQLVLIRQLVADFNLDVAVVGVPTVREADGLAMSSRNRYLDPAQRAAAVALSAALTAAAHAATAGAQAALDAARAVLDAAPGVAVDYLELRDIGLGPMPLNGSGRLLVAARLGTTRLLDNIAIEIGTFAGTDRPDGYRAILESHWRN

| Compound | inhibition |
| --- | --- |
| CCC(=O)Nc1nn(C)c2nc3c(C)cccc3cc12 | 0% (inactive) |
| COc1ccc(-n2c(SCC(N)=O)nc3sc4c(c3c2=O)CCN(C)C4)cc1 | 0% (inactive) |
| COC(=O)c1cc(=O)n(Cc2ccc3c(c2)OCO3)c(=Nc2ccccc2)s1 | 7% (inactive) |
| CCOC(=O)c1nn(-c2sc(C(=O)OC)c(C)c2C(=O)OC)cc1O | 18% (inactive) |
| CCOC(=O)c1ccc(NC(=O)CSc2ncccn2)cc1 | 6% (inactive) |
| COc1cccc(-c2cc3nc4c(c(N5CCC6(CC5)OCCO6)n3n2)CCCC4)c1 | 0% (inactive) |
| Nc1cc(-c2ccccc2)ccc1O | 1% (inactive) |
| COc1ccc(C)cc1NC(=O)CN1CCN(S(=O)(=O)c2ccc(Cl)cc2)CC1 | 0% (inactive) |
| Cn1c2c(c(=O)[nH]c1=O)C(NC(=O)c1ccco1)(C(F)(F)F)C(=O)N2 (configuration not stated) | 0% (inactive) |
| COc1ccc(-c2noc(COc3ccc(C)c(C)c3)n2)cc1OC | 0% (inactive) |
| CCOC(=O)c1ccc(COC(=O)CCc2nc3ccccc3[nH]c2=O)o1 | 0% (inactive) |
| COCCOC(=O)c1[nH]c2c(c1C)C(=O)CC(c1ccco1)C2 (configuration not stated) | 3% (inactive) |
| Nc1nc(-c2ccccc2)cc(C(F)(F)F)n1 | 5% (inactive) |
| CCn1c(SCC(=O)c2ccc(Cl)cc2)nnc1-c1ccoc1C | 0% (inactive) |
| CCc1ccc(N2CC(C(=O)OCC(=O)NC3CCS(=O)(=O)C3)CC2=O)cc1 (configuration not stated) | 0% (inactive) |
| Cc1cc(Cl)ccc1NC(=O)CSc1nnc(Cc2cccs2)n1Cc1ccco1 | 0% (inactive) |
| O=C(C1CCCO1)N1CCc2ccccc21 (configuration not stated) | 10% (inactive) |
